# Values joined by “and” are separate entries in the source; they are usually repeats but may differ in a detail not shown here. Equal entries are not always repeated. Some compounds were tested as several samples or in several runs, with calls that do not always agree. Active and inactive are the calls of the source. Rule for the calls: active = hit-call score of the fitted dose curve at least 0.9, where 1 is the maximum; inactive = score below 0.9.
# Columns and labels:
# Details in all cases: primary human HUVEC with PBMC; actives raise or lower the signal
# [1] = read-out: Monocyte Chemoattractant Protein-1 (MCP1), CCL2 (gene 6347); experiment: BSK_LPS_MCP1: BioMAP Diversity Plus: LPS Assay for Monocyte Chemoattractant Protein-1 (MCP1) Biomarker Activity (AID 2283081);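 for AC50: secreted MCP-1 protein quantified by ELISA in culture supernatant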
# Procedure, shortened: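 Human umbilical vein endothelial cells co-cultured with PBMC, LPS-stimulated; secreted MCP-1 measured by ELISA 24 h after compound addition. Bidirectional curve fitting against DMSO baseline; SRB total-protein staining in parallel cultures for cytotoxicity.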
# [2] = BSK_LPS_PGE2: BioMAP Diversity Plus: LPS Assay for Prostaglandin E2 (PGE2) Biomarker Activity (AID 2283082);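 for AC50: secreted prostaglandin E2 measured by ELISA in LPS-stimulated co-culture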
# Procedure, shortened: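 Endpoint derived from bidirectional curve fitting versus DMSO of ELISA-measured PGE2 in LPS-stimulated human primary vascular co-culture (HUVEC with PBMC) harvested at 24 h.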
# [3] = read-out: Macrophage colony-stimulating factor (MCSF), CSF1 (gene 1435); experiment: BSK_LPS_MCSF: BioMAP Diversity Plus: LPS Assay for Macrophage colony-stimulating factor (MCSF) Biomarker Activity (AID 2283083)
# Procedure, shortened: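 HUVEC–PBMC co-culture, M-CSF measured by ELISA 24 h after chemical dosing. Fitted in both directions relative to DMSO as negative control; overt cytotoxicity assessed by SRB total-protein staining in parallel cultures.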
# [4] = read-out: Tissue Factor, F3 (gene 2152); experiment: BSK_LPS_TissueFactor: BioMAP Diversity Plus: LPS Assay for Tissue Factor Biomarker Activity (AID 2283084)
# Procedure, shortened: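 Human umbilical vein endothelial cells co-cultured with PBMC were dosed with compound. Cell-surface CD142 was measured by ELISA 24 h later. Activity was fitted bidirectionally against DMSO, with SRB total-protein staining in parallel cultures for cytotoxicity.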
# [5] = read-out: Tumor necrosis factor (Homo sapiens) (UniProt P01375); experiment: BSK_LPS_TNFa: BioMAP Diversity Plus: LPS Assay for Tumour Necrosis Factor alpha (TNFa) Biomarker Activity (AID 2283085)
# Procedure, shortened: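 Primary human vascular co-culture of HUVEC and PBMC; TNFa ELISA 24 h after treatment, analysed as increase or decrease relative to DMSO control.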
# [6] = read-out: Vascular cell adhesion molecule 1 (VCAM1), VCAM1 (gene 7412); experiment: BSK_LPS_VCAM1: BioMAP Diversity Plus: LPS Assay for Vascular cell adhesion molecule 1 (VCAM1) Biomarker Activity (AID 2283086)
# Procedure, shortened: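 Primary human vascular co-culture (umbilical vein endothelium plus PBMC) stimulated with LPS received chemical; 24 h later VCAM-1 was read by ELISA. Overt cytotoxicity was assessed by sulforhodamine B staining of parallel cultures at the same time point.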
# [7] = read-out: CD38, CD38 (gene 952); experiment: BSK_SAg_CD38: BioMAP Diversity Plus: SAg Assay for CD38 Biomarker Activity (AID 2283087)
# Procedure, shortened: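 Fluorescence ELISA of cell-surface CD38 served as the read-out, with either increase or decrease fitted against DMSO controls. Cells were a human umbilical vein endothelium plus PBMC co-culture under SEB/TSST-1 stimulation, measured 24 h after dosing.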
# [8] = read-out: CD40, CD40 (gene 958); experiment: BSK_SAg_CD40: BioMAP Diversity Plus: SAg Assay for CD40 Biomarker Activity (AID 2283088)
# Procedure, shortened: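 HUVEC plus PBMC co-culture, superantigen-activated, with CD40 read by ELISA 24 h after dosing. Curves fitted in both directions against DMSO. Overt cytotoxicity checked by parallel SRB total-protein staining.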
# [9] = read-out: CD69, CD69 (gene 969); experiment: BSK_SAg_CD69: BioMAP Diversity Plus: SAg Assay for CD69 Biomarker Activity (AID 2283089);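 for AC50: cell surface CD69 protein quantified by ELISA with fluorescence detection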
# Procedure, shortened: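 Values derive from bidirectional fitting relative to DMSO vehicle. Cells: umbilical vein endothelium plus peripheral blood mononuclear cells, treated 24 h before fluorescent ELISA for CD69.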
# [10] = read-out: Monocyte Chemoattractant Protein-1 (MCP1), CCL2 (gene 6347); experiment: BSK_SAg_MCP1: BioMAP Diversity Plus: SAg Assay for Monocyte Chemoattractant Protein-1 (MCP1) Biomarker Activity (AID 2283090)
# Procedure, shortened: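 MCP-1 levels in the endothelial–PBMC SAg co-culture were quantified by ELISA at 24 h post-dosing; both increases and decreases versus DMSO scored. Cytotoxicity monitored by SRB total protein in parallel cultures.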
# Chain of Tumor necrosis factor (Homo sapiens) (P01375 whole entry, looked up): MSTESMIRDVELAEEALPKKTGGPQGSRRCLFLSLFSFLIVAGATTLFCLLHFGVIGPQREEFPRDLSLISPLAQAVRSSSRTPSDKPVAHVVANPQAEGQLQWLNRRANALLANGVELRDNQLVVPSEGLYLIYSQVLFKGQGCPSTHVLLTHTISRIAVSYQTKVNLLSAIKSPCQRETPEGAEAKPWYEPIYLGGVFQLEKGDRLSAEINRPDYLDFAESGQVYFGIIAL
SMILES,outcome [1],outcome [2],outcome [3],outcome [4],outcome [5],outcome [6],outcome [7],outcome [8],outcome [9],outcome [10],AC50 [6],AC50 [7],AC50 [1],AC50 [3],AC50 [4],AC50 [5],AC50 [8],AC50 [9],AC50 [10],AC50 [2]
CC(C=O)Cc1ccc(C(C)(C)C)cc1 (stereo not given),inactive,inactive,inactive,inactive,inactive,inactive,inactive,inactive,inactive,inactive,,,,,,,,,,
CN(c1nccc(=O)[nH]1)C1CCN(c2nc3ccccc3n2Cc2ccc(F)cc2)CC1,inactive,inactive,inactive,inactive,inactive,inactive,inactive,inactive,inactive,inactive,,,,,,,,,,
CN(C)C(=S)SC(=S)N(C)C,inactive,inactive,inactive,inactive,inactive,,,inactive,inactive,inactive,19.9 µM (active),26.7 µM (active),,,,,,,,
COc1cc(Cl)c(OC)cc1N,inactive,inactive,inactive,inactive,inactive,inactive,inactive,inactive,inactive,inactive,,,,,,,,,,
CCCCN(CCCC)C(=O)N(CCCC)CCCC,,inactive,,,,,inactive,,,,24.7 µM (active),,20 µM (active),20 µM (active),20 µM (active),9.7 µM (active),20 µM (active),11.2 µM (active),20 µM (active),
C=C(C)[C@H]1CC=C(C)C(=O)C1,inactive,inactive,inactive,inactive,inactive,inactive,inactive,inactive,inactive,inactive,,,,,,,,,,
CS(=O)(=O)c1ccc(C2=C(c3ccccc3)C(=O)OC2)cc1,inactive,inactive,inactive,inactive,inactive,inactive,inactive,inactive,inactive,inactive,,,,,,,,,,
CCCCCCC(CO)CCCC (stereo not given),inactive,inactive,inactive,inactive,inactive,inactive,inactive,inactive,inactive,inactive,,,,,,,,,,
O=C1c2ccccc2C(=O)c2c(O)ccc(O)c21,inactive,,inactive,,,inactive,,inactive,inactive,inactive,,13.1 µM (active),,,3.52 µM (active),1.21 µM (active),,,,0.233 µM (active)
CC1(C)C2=CCCC(C)(C)[C@]23CC[C@H]1C3,inactive,inactive,inactive,inactive,inactive,inactive,inactive,inactive,inactive,inactive,,,,,,,,,,
C=C(C)C(=O)OCCOCCOCCOCCOC(=O)C(=C)C,inactive,inactive,inactive,inactive,inactive,inactive,inactive,inactive,inactive,inactive,,,,,,,,,,
CCOC(=O)C(C#N)=C(c1ccccc1)c1ccccc1,inactive,,inactive,inactive,inactive,inactive,inactive,inactive,inactive,inactive,,,,,,,,,20 µM (active),6.95 µM (active) and 2.79 µM (active)
CN(C)C(=O)Nc1ccc(Oc2ccc(Cl)cc2)cc1,inactive,,inactive,inactive,inactive,inactive,inactive,inactive,inactive,inactive,,,,,,,,,,5.86 µM (active)
CCCCOC(=O)CCCCCCCC(=O)OCCCC,inactive,inactive,inactive,inactive,inactive,inactive,inactive,inactive,,inactive,,,,,,,,,,
CCN(CC)C(=O)N(CC)CC,inactive,inactive,inactive,inactive,inactive,inactive,inactive,inactive,inactive,inactive,,,,,,,,,,
CCCCCC(C=O)=Cc1ccccc1,,,,inactive,inactive,,inactive,inactive,inactive,inactive,30.4 µM (active),,32.9 µM (active),33.3 µM (active),,,,,,34 µM (active)
CC(=O)C1(C)CC2=C(CCCC2(C)C)CC1C (stereo not given),,inactive,,,inactive,,,,,,13 µM (active),33 µM (active),10.9 µM (active),8.91 µM (active),10.1 µM (active),,15.2 µM (active),24.5 µM (active),23.6 µM (active),
C=C(C)C(=O)OCCOCCOCCOC(=O)C(=C)C,inactive,inactive,inactive,inactive,inactive,inactive,inactive,inactive,inactive,inactive,,,,,,,,,,
CSCCC=O,inactive,inactive,inactive,inactive,inactive,inactive,inactive,inactive,inactive,inactive,,,,,,,,,,
CCCCCCCCCCCCCCCC(=O)OC/C=C(C)/C=C/C=C(C)/C=C/C1=C(C)CCCC1(C)C,inactive,inactive,inactive,inactive,inactive,,,inactive,,inactive,20 µM (active),3.97 µM (active),,,,,,20 µM (active),,

# — PubChem BioAssay (EPA / NIEHS)
